Screening results deposited in PubChem BioAssay by several laboratories.
Only some compounds are listed: those with a hit (about 1.8% of all), similar ones and a draw of the others.
AI-2 QS mod = Vibrio harveyi AI-2 quorum sensing modulators, primary screen, JMH597 strain, luminescence/OD600 ratio | activity change, % at 7.5 µM | Vibrio harveyi JMH597 AI-2 luminescence/OD600 ratio, 9 h; hits give low values; strain lacks LuxN and CqsS sensors; 0 = neutral-control median | AID 2094, 2009 | 300,000 tested, 0.4% active; in the data active means activity change below about -75%, passing the limit was not always enough;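 further: luminescence divided by OD600 gain over 9 h not by final OD600 alone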
A1 inh = caspase 3/7 activation in MEF A1-2A-BIM cells, primary screen, A1 inhibitor project, cell-based, luminescence, HTS. Caspase-Glo 3/7 luminescence, 3 h; percent of clofoctol response, vehicle zero. caspase activation, % (concentration not given with the values). 330,000 tested, 0.066% active;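 active means over half of replicate activation scores above 10%, or exactly half above 10 with the replicate mean above 10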
ARNT-TACC3 inh = disruptors of ARNT/TACC3 protein interaction, primary screen, biochemical, AlphaScreen, single concentration. Transforming acidic coiled-coil-containing protein 3 (Homo sapiens), Q9Y6A5. AlphaScreen His-ARNT PAS-B/GST-TACC3 binding, luminescence; TACC3 fragment carries E629A point mutation. inhibition, % at 9.99 µM. 390,000 tested, 0.66% active;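 active means mean inhibition of replicates at least 50% and at least half of replicates each reaching 50%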;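 further: 0% = complete ARNT plus TACC3 wells and 100% = ARNT alone without TACC3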
SUMO Mot1 rescue = yeast Mot1-301 growth rescue at high temperature, primary screen, SUMOylation pathway inhibitor project, S. cerevisiae, ATP luminescence, 38.5C | AID 2716, 2010 | growth rescue, % at 18.8 µM | 320,000 tested, 1% active | S. cerevisiae Mot1-301 growth rescue; percent above DMSO median, 100 means doubled;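 active means every valid replicate shows activation above 250% relative to neutral control wells; inactive means the rest, any valid replicate at or below 250%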;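 further: OY570 slx delta 5 strain wells were the positive control but not used for scaling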
aDG glyco up = activators of alpha-DG glycosylation, primary screen, uHTS, Pro5-aDG cells, AlphaScreen | alpha-DG glycosylation AlphaScreen (IIH6); 0% Pro5, 100% B10-LARGE cell signal | activation, % at 10 µM | 360,000 tested, 0.22% active;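 active means activation of at least 8% versus controls, or a plate z-score of at least 8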;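 further: Pro5 are CHO cells carrying HIG-tagged alpha-DG that lacks glycosylation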
Mot1 SUMO dose = growth restoration of Mot1-301 yeast on galactose, dose response, SUMO pathway inhibitor project, whole organism, S. cerevisiae, ATP luminescence, cherry-picked samples | shares compounds with SUMO Mot1 rescue | S. cerevisiae Mot1-301 galactose growth, 24 h; -100 = growth of slx-deleted rescue strain | growth activity, percent, % at 42 µM | 2,300 tested, under 10 active;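 active means Signal drops as the depositor expects, and the fitted half-maximal dose is no more than ten times the top valid tested dose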;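 further: more negative values mean stronger growth rescue toward the control strain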
* = called active by the depositor; . = no result shown; + = active, no number; ! = not active in a repeat; [ ] = dose if it differs, or a comment.

SMILES	AI-2 QS mod	A1 inh	ARNT-TACC3 inh	SUMO Mot1 rescue	aDG glyco up	Mot1 SUMO dose
COc1ccc(NS(=O)(=O)c2ccc(Cl)c(NC(=O)c3ccccc3F)c2)cc1	.	1	2	28	2	.
CCOc1ccc(NC(=O)CN(C)C(=O)c2ccc(OCc3ccccc3)c(OC)c2)cc1OCC	1	-1	5	540*	1	1
Cc1ccc(O)c(C(=O)CC(=O)c2cccc(F)c2)c1	-40	-1	.	538*	3	-1
O=S(=O)(NCc1ccccc1)c1cnc[nH]1	6	-1	-6	1	0	.
CCOc1ccccc1NC(=O)CSc1nc(N)c(C#N)cc1C#N	16	1	-4	+	0	1
N#Cc1c(-c2cccnc2)cc(-c2ccccc2)nc1N	12	0	.	0	1	.
COc1ccccc1-n1c(SCc2cc(=O)oc3cc(O)ccc23)nc2ccccc2c1=O	10	0	10	-10	0	.
CCN1CCCC1CN(Cc1cc2cc(C)cc(C)c2[nH]c1=O)C(=O)Nc1ccccc1OC (stereo not given)	13	1	.	-8	.	.
CC(C)NC(=O)NNC(=O)c1nn(-c2ccc(F)cc2)ccc1=O	11	0	-1	-29	0	.
CCN(CC(=O)Nc1c(F)cccc1F)C(=O)CCCc1c[nH]c2ccccc12	17	1	-6	-3	0	.
CN1c2ccc(-c3cccc(F)c3)cc2[C@H]2[C@H](CCN2C(=O)C2CCCC2)[C@H]1CO	.	.	8	.	.	.
Cc1n[nH]c(C)c1S(=O)(=O)N(CC(=O)NC1CCCC1)c1ccc(C(C)C)cc1	11	0	14	634*	0	0[21 µM]
Cc1ccc(/C(N)=N/OC(=O)/C=C/c2ccccc2)cc1	0	-3	1	840*	0	0
Cc1ccc(N(CC(=O)Nc2cccc(C)c2)S(=O)(=O)c2cccc3nonc23)cc1	17	1	-10	616*	0	0[21 µM]
O=S(=O)(Cc1ccccc1)N1CCN(c2ccccc2)CC1	24	0	-3	583*	0	0
N#Cc1c(-c2ccco2)cc(-c2cccnc2)nc1N	17	0	-5	675*	0	1
CCC(C)[C@H](N)c1nnc(SCC(=O)Nc2cccc(Cl)c2)o1 (stereo not given in full)	-2	-1	1	558*	0	0
CO[C@@H]1CN(C)C(=O)c2cc(NS(C)(=O)=O)ccc2OC[C@H](C)N(CC2CCCCC2)C[C@@H]1C	.	.	-5	.	.	.
CCC(CC)=NNc1cccc([N+](=O)[O-])c1	5	-1	0	0	0	.
O=C(O)c1cccc(Cn2c(Cl)c(/C=N/NC(=O)c3ccccc3Cl)sc2=O)c1	21	1	42	-2	0	.
S=C(NCc1ccccc1)Nc1cccc2cnccc12	10	1	.	-12	2	.
CCN(C(=S)NCCOC)c1cccc2ccccc12	73	0	3	418*	0	1
Cc1nn(C)cc1C(=O)Nc1c(C)nn(Cc2ccccc2Cl)c1C	3	0	-6	17	0	.
O=S(=O)(Nc1ccc(N2CCOCC2)cc1)c1cccs1	28	0	.	579*	0	1
O=C(Nc1ccccc1F)c1cnccn1	8	0	22	28	0	.
CCCCN(C(=O)C1=COCCO1)c1c(N)n(Cc2ccccc2)c(=O)[nH]c1=O	.	-1	-5	521*	0	-1
